Each structure is given as a SMILES string. Inconclusive results are not listed. A number with no mark means an inactive call. Calls of active or inactive are those of the source. Unless noted, the call rests on the fitted dose curve.
On the % scale 0 is the no-effect control and ±100 the full control effect; potency means the concentration at half of the fitted maximal effect.

Test system in one experiment: not listed separately
The experiment is described as follows: qHTS for Inhibitors of the Functional Ribonucleoprotein Complex (vRNP) of Lymphocytic Choriomeningitis Arenaviruses (LCMV): Viability assay - alamar blue signal for LCMV Primary Screen (AID 1347085; calls by dose curve; tested in HEK293 reporter line; further: nearly all actives have a fitted effect of over 80% in size). The note with it: alamar blue viability counter-screen, LCMV vRNP screen cells; series mostly up to 57.5 µM; activity change, negative = lower viability: at the top concentration. (qHTS replaces the single test concentration by a dilution series.)
In the case of `CN(N=O)c1ccc(O)c(O)c1`, the “activity change, negative = lower viability” value is 5.67%.
On the same count and under the same terms, in the case of `COc1ccc(CNC(=O)/C=C/c2ccc3[nH]cc(CCN(C)C)c3c2)cc1` it was -2.8%; in that of `CC(C)NP(=O)(NC(C)C)OP(=O)(NC(C)C)NC(C)C`, 12.3%; in that of `NCCc1ccc(S(=O)(=O)F)cc1`, 13.5%.
As for `COc1ccc2[nH]c3c(c2c1)CCNC3`, the Potency result is “inactive”.
Turning to `N[C@@H](Cn1oc(=O)[nH]c1=O)C(=O)O`, the Potency entry is “inactive”.
Same read-out and setting: in the case of `C[C@@H]1O[C@@H](O[C@H]2C[C@@H](O)[C@]3(CO)[C@@H]4C(CC[C@]3(O)C2)[C@@]2(O)CC[C@H]([C@@H]3COC(=O)C3)[C@@]2(C)C[C@H]4O)[C@H](O)[C@H](O)[C@H]1O` (some centres undefined) it was 2240 nM (active).
As for `C=CCN1CCC23c4c5ccc(O)c4O[C@H]2C(=O)CC[C@@]3(O)C1C5` (some centres undefined), the “activity change, negative = lower viability” value is -0.856%.
The same measure, in the same setting: under `CCCn1c(=O)c2[nH]c(C3CCCC3)nc2n(CCCOC(=O)c2ccc(S(=O)(=O)F)cc2)c1=O` stands 1.85%; under `O=[N+]([O-])/C=C/c1ccc2c(c1)OCO2`, -7.64%.

In the next experiment the target is Nucleoprotein (Lymphocytic choriomeningitis virus (strain Armstrong)) (UniProt P09992). Kind of experiment: qHTS for Inhibitors of the Functional Ribonucleoprotein Complex (vRNP) of Lymphocytic Choriomeningitis Arenaviruses (LCMV): LCMV Primary Screen - GLuc reporter signal (AID 1347086). Further: nearly all actives have a fitted effect of over 70% in size. As to conditions: LCMV minigenome vRNP cell assay, Gaussia luciferase reporter; series mostly up to 57.5 µM; activity change, negative = inhibition: at the top concentration.
Chain of Nucleoprotein (Lymphocytic choriomeningitis virus (strain Armstrong)) (P09992 whole entry, looked up): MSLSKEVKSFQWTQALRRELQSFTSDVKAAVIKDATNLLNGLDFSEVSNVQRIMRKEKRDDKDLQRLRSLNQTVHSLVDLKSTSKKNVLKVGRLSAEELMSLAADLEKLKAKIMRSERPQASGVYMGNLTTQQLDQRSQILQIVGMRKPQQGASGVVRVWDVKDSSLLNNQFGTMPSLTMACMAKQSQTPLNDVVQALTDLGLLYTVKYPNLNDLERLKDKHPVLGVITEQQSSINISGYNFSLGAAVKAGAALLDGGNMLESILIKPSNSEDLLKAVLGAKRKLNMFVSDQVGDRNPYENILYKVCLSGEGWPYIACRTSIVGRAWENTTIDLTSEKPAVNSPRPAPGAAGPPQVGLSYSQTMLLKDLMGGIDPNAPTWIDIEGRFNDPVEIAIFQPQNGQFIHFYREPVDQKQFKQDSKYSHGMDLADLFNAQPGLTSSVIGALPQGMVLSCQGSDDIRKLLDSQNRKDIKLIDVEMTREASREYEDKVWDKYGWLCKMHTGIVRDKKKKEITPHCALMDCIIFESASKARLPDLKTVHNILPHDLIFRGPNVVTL
`NC(C(=O)O)c1cc(=O)[nH]o1` (centres undefined): the Potency result is “inactive”.
On to `CCCN1CCc2cccc3c2[C@H]1Cc1ccc(O)c(O)c1-3`, for which the “activity change, negative = inhibition” value is 22.4%.
In the case of `CC(=O)c1c(O)c(C)c(O)c(Cc2c(O)c3c(c(C(=O)/C=C/c4ccccc4)c2O)OC(C)(C)C=C3)c1O`, the Potency entry is “inactive”.
Regarding `CC(N)[C@H](O)c1ccc(O)c(O)c1` (some centres undefined), the “activity change, negative = inhibition” value is 15.4%.
The same measure, in the same setting: under `CCOC(=O)c1ncn2c1[C@@H]1CCCN1C(=O)c1cc(OC)ccc1-2` stands -32.1%; under `COc1ccc2c(c1)C13CCCCC1C(C2)N(C)CC3` (centres undefined), 4.8%.
Turning to `NC(=O)CI`, the Potency result was “inactive”.
Take `c1ccc2c(N3CCNCC3)cccc2c1`: the “activity change, negative = inhibition” value is 22.6%.
Same read-out and setting: under `Cc1o[nH]c(=O)c1CC(N)C(=O)O` (centres undefined) stands 31.7%; under `C/C(O)=C(\C#N)C(=O)Nc1cc(Br)ccc1Br`, -4.95%.
Regarding `NC(Cc1cc(O)c(O)cc1O)C(=O)O` (centres undefined), the Potency result was “inactive”.
For `NCC(O)c1cc(O)c(O)cc1F` (centres undefined), the “activity change, negative = inhibition” value is 11.2%.
Still for that read-out and setting: in the case of `C[N+](C)(C)CC#CCN1CCCC1=O` it was 5.79%.
`CN(N=O)c1cc(O)ccc1O`: the Potency entry is “inactive”.
For the compound `N#CCCN`, the “activity change, negative = inhibition” value is 14%.
Still for that read-out and setting: in the case of `Cc1c2ccncc2c(C)c2c1[nH]c1ccccc12` it was -66.2%.
The same measure, in the same setting: in the case of `NC(=O)c1cc(N2CC2)c([N+](=O)[O-])cc1[N+](=O)[O-]` it was 18.7%; in that of `NC(N)=Nc1ccc2[nH]c3c(c2c1)C[C@@]1(O)[C@H]2Cc4ccc(O)c5c4[C@@]1(CCN2CC1CC1)[C@H]3O5`, 0.129%.
With `CCCN1CCc2cc(O)cc3c2[C@H]1Cc1ccc(O)c(O)c1-3`, the “activity change, negative = inhibition” value was -25.7%.
Same read-out and setting: in the case of `NNC(=O)c1ccc(O)cc1` it was 2.03%; in that of `CN1CCc2cc(O)cc3c2[C@H]1Cc1ccc(O)c(O)c1-3`, -3.85%.
Still for that read-out and setting: in the case of `OC1CCCCC1N1CCC(c2ccccc2)CC1` (centres undefined) it was -2.16%; in that of `C[N+]1(C)CCN(c2ccccc2)CC1`, 9.42%.
On the same count and under the same terms, under `C[N+]1(C)C2CCC1CC(OC(=O)c1c[nH]c3ccccc13)C2` (centres undefined) stands -5.26%; under `CN(N=O)c1ccc(O)c(O)c1`, -11.8%.
For `COc1ccc(CNC(=O)/C=C/c2ccc3[nH]cc(CCN(C)C)c3c2)cc1`, the “activity change, negative = inhibition” value was 27%.
Regarding `CC(C)NP(=O)(NC(C)C)OP(=O)(NC(C)C)NC(C)C`, the “activity change, negative = inhibition” value is 10.5%.
As for `NCCc1ccc(S(=O)(=O)F)cc1`, the “activity change, negative = inhibition” value is 18.1%.
On to `COc1ccc2[nH]c3c(c2c1)CCNC3`, for which the Potency result was “inactive”.
With `N[C@@H](Cn1oc(=O)[nH]c1=O)C(=O)O`, the Potency entry was “inactive”.
The same measure, in the same setting: under `C[C@@H]1O[C@@H](O[C@H]2C[C@@H](O)[C@]3(CO)[C@@H]4C(CC[C@]3(O)C2)[C@@]2(O)CC[C@H]([C@@H]3COC(=O)C3)[C@@]2(C)C[C@H]4O)[C@H](O)[C@H](O)[C@H]1O` (some centres undefined) stands 2000 nM (active).
On to `C=CCN1CCC23c4c5ccc(O)c4O[C@H]2C(=O)CC[C@@]3(O)C1C5` (some centres undefined), for which the “activity change, negative = inhibition” value is 7.43%.
The same measure, in the same setting: under `CCCn1c(=O)c2[nH]c(C3CCCC3)nc2n(CCCOC(=O)c2ccc(S(=O)(=O)F)cc2)c1=O` stands 28.9%; under `O=[N+]([O-])/C=C/c1ccc2c(c1)OCO2`, -25.8%.
